# In PubChem BioAssay:
# System: not listed separately
# Assay: hepatitis C replication reporter changes, two-sided – Huh7 cells, luciferase reporter, HCV replication inhibitor project, primary screen (AID 1109);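 also: huh7 hepatoma cells harbouring a luciferase neomycin HCV replicon reporter; luciferase luminescence as measure of HCV replicon replication; test concentration not given here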
# Conditions: Huh7 HCV replicon luciferase reporter, 48 h; higher = more signal
row,Structure (SMILES),z-score
1,COc1ccc([Si](C)(C)[C@H]2[C@H](CC(=O)N3CCC[C@H]3CO)O[C@@]3(C(=O)N(Cc4ccc(N5CCC5=O)cc4)c4ccccc43)[C@@H]2C)cc1,-1.88
2,C=CCNC(=O)[C@H]1[C@@H]2C(=O)O[C@@H](c3ccccc3)[C@@H](c3ccccc3)N2[C@@H](c2ccc(OCCO)cc2)[C@]12C(=O)Nc1ccc(C#CCNC(N)=O)cc12,-0.587
3,C=CCC(OC(C)=O)[C@@H]1[C@@H](N(Cc2cccc3ccccc23)C(=O)Cc2ccc(F)cc2)c2cc(OCCCO)ccc2N1C(=O)c1ccc(-c2ccccc2)cc1 (some centres not stated),-1.09
4,CC1CC/C=C\[C@H]2OC34C=CCN(CCN5CCOCC5)C(=O)[C@H]3N(C(C)CO)C(=O)[C@@H]4C2C(=O)O1 (some centres not stated),-0.91
5,C=CCN1C(=O)[C@]2(O[C@H](CCO)[C@@H]([Si](C)(C)c3ccc(OC)cc3)[C@@H]2C)c2cc(N3C(=O)COc4ccccc43)ccc21,-5.2
6,CN(C)C(=O)[C@]1(CCS(=O)(=O)c2ccccc2)N=C(c2ccc(OCCCO)cc2)O[C@@H]1c1ccccc1,-2.25
7,Cc1ccccc1C(O)C1C=CC2C(=O)NC(=O)C2N1Nc1ccc(Cl)cc1Cl (configuration not stated),-0.595
8,O=C1c2ccccc2[C@](Cc2ccccc2I)(C(=O)NC2CC2)[C@H](c2ccc(CO)cc2)N1Cc1ccccc1C(F)(F)F,-2.2
9,Cc1ccc(C(C)CC(O)C2C=CC3C(=O)N(c4ccccc4)C(=O)C3N2Nc2ccc(C#N)cc2)o1 (configuration not stated),0.0453
10,COc1ccc([Si](C)(C)[C@H]2[C@H](CCO)O[C@@]3(C(=O)N(Cc4ccccc4)c4ccc(N5C(=O)c6ccccc6Oc6ccccc65)cc43)[C@@H]2C)cc1,-4.49
11,COCCOC(=O)N1C(=O)[C@@]2(c3cc(C#CC4=CCCCC4)ccc31)[C@H](C(=O)N1CCCCCCC1)[C@H]1C(=O)O[C@H](c3ccccc3)[C@H](c3ccccc3)N1[C@@H]2c1ccc(OCCO)cc1,-2.08
12,CC(C)[C@H]1NC(=O)[C@@]23C(=O)N[C@@H](Cc4ccccc4)C2[C@H](C)[C@@]2(C)O[C@H]2C3/C=C/C/C=C\CNC(=O)[C@H](Cc2ccccc2)NC1=O (some centres not stated),-0.26
13,CC(C)=CCCC(C)=CC(O)C1C=CC2C(=O)N(c3ccccc3)C(=O)C2N1Nc1ccccc1F (configuration not stated),-1.43
14,CC(C)C[C@@H]1NC(=O)CNC(=O)[C@@]23C(=O)N[C@@H](Cc4ccccc4)C2[C@H](C)[C@@]2(C)O[C@H]2C3/C=C/C/C=C\CNC1=O (some centres not stated),-0.275
15,COC(=O)[C@@]1(Cc2ccc(F)cc2)[C@H]2c3cc(C(=O)N(C)C)n(Cc4ccc(O)c(OC)c4)c3C[C@H]2CN1C(=O)c1ccccc1,-1.05
16,C=C(COC)C(=O)CC[C@@H](OC(=O)c1cccnc1)c1ccccc1OCCO,-3.82
17,CN(C)CCCNC(=O)[C@@H]1c2ccccc2C(=O)N(C2CCCCC2)[C@H]1c1ccc(CO)cc1,-2.43
18,COc1cc(NN2C(C(O)c3ccc(I)cc3)C=CC3C(=O)N(c4ccccc4)C(=O)C32)cc(OC)c1OC (configuration not stated),-0.573
19,Cc1ccc([C@H]2C(C(=O)O)=C[C@@H](C(C)(C)C)N2S(=O)(=O)c2ccc(C)cc2)cc1,0.0372
20,CC(C)OC(=O)CC(=O)CC(O)c1ccc([N+](=O)[O-])cc1 (configuration not stated),-0.601
21,NC(=O)N1C(=O)C2C(C1=O)C1C=C(CCCO)C2C(C2CC2)N1Cc1cccc(OC(F)(F)F)c1 (configuration not stated),-1.4
22,CC(CO)N1C(=O)[C@@H]2[C@H]3C(=O)OCC=C[C@H]3OC23C=CCN(c2ccc(Cl)cc2)C(=O)[C@@H]13 (some centres not stated),-0.205
23,NC(=O)[C@@H]1[C@H]2C(=O)O[C@H](c3ccccc3)[C@H](c3ccccc3)N2[C@H](c2ccc(OCCO)cc2)[C@@]12C(=O)Nc1ccc(C#CCCO)cc12,-1.41
24,CCOC(=O)C[C@H]1[C@H](OC(=O)c2ccc(C(=O)c3ccccc3)cc2)[C@@H](NC(=O)CC(C)C)c2cc(OCCCO)ccc2N1C(=O)Cc1ccc(OC)cc1,-2.05
25,COCCCNC(=O)[C@@]1(c2ccc([N+](=O)[O-])cc2)CC(=O)N(CC23CC4CC(CC(C4)C2)C3)[C@@H]1c1ccc(CO)cc1I,-3.15
26,C=C(/C(=C/C[C@@H](OC(C)=O)c1ccc(CO)o1)c1cc(C(=O)OC)ccc1OC)C(C)C,-0.9

# Target: Left-right determination factor 2 (Homo sapiens) (UniProt O00292)
# Assay: small molecules binding LEFTY2 protein – biochemical, small-molecule microarray, 635 nm fluorescence scan, primary screen (AID 1110)
# Conditions: higher = more signal
# Chain of Left-right determination factor 2 (Homo sapiens) (O00292 whole entry, looked up): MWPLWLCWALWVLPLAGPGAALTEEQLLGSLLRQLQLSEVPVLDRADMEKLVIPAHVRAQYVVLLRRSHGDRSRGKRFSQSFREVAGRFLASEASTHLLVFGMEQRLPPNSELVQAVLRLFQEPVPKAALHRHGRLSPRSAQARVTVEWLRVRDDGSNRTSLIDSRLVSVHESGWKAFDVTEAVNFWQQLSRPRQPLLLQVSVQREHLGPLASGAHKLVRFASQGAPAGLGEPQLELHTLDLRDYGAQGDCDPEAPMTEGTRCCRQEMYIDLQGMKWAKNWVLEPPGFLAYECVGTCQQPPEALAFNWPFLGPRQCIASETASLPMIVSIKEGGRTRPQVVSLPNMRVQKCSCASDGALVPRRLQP
row,Structure (SMILES),composite z-score
1,Cc1nc2cc(Br)ccc2c(=O)n1Cc1cccc(O)c1,0.874
2,C=C[C@@H](C)[C@H](O)c1ccc(OCCO)cc1,-2.31
3,C=CCN1C(=O)[C@]2(O[C@H](CCO)[C@@H]([Si](C)(C)c3ccc(OC)cc3)[C@@H]2C)c2cc(NC(=O)c3ccc(OC)cc3)ccc21,0.391
4,CCOC(=O)C[C@H]1[C@H](OC(=O)c2cc3ccccc3oc2=O)[C@@H](NC(=O)c2ccc3ccccc3c2)c2cc(OCCCO)ccc2N1C(=O)Cc1ccc(OC)cc1,0.763
5,COc1ccc(C#Cc2ccc3c(c2)[C@]2(C(=O)N3)[C@H](c3ccc(OCCO)cc3)N3[C@H](c4ccccc4)[C@H](c4ccccc4)OC(=O)[C@H]3[C@@H]2C(=O)N2CCc3cc(OC)c(OC)cc3C2)cc1,0.461
6,COC(=O)c1c2oc(c1C(=O)OC)C(=O)N1CCC[C@H]1Cn1nncc1CN(Cc1ccccc1)C(=O)N[C@H](CO)CC2,0.239
7,COC(=O)C(CC#Cc1ccc2c(c1)[C@]1(C(=O)N2)[C@H](c2ccc(O)cc2)N2[C@H](c3ccccc3)[C@H](c3ccccc3)OC(=O)[C@H]2[C@@H]1C(=O)N1CCCCCCC1)C(=O)OC,0.65
8,C=C[C@H](C)[C@H](OC(=O)Nc1ccc(OC)cc1)c1ccc(OCCO)cc1,-2.08
9,[N-]=[N+]=NC[C@H](Cc1ccccc1)NC(=O)c1ccccc1,-0.0257
10,COc1ccc([Si](C)(C)[C@H]2[C@H](CC(=O)N3Cc4ccccc4C[C@H]3CO)O[C@@]3(C(=O)N(Cc4ccc(N5C(=O)c6cccc7cccc5c67)cc4)c4ccccc43)[C@@H]2C)cc1,0.952
11,COc1ccc([Si](C)(C)[C@H]2[C@H](CC(=O)N3CCC[C@H]3CO)O[C@@]3(C(=O)N(Cc4ccc(N5CCC5=O)cc4)c4ccccc43)[C@@H]2C)cc1,0.794
12,C=CCNC(=O)[C@H]1[C@@H]2C(=O)O[C@@H](c3ccccc3)[C@@H](c3ccccc3)N2[C@@H](c2ccc(OCCO)cc2)[C@]12C(=O)Nc1ccc(C#CCNC(N)=O)cc12,0.192
13,C=CCC(OC(C)=O)[C@@H]1[C@@H](N(Cc2cccc3ccccc23)C(=O)Cc2ccc(F)cc2)c2cc(OCCCO)ccc2N1C(=O)c1ccc(-c2ccccc2)cc1 (some centres not stated),-0.197
14,CC1CC/C=C\[C@H]2OC34C=CCN(CCN5CCOCC5)C(=O)[C@H]3N(C(C)CO)C(=O)[C@@H]4C2C(=O)O1 (some centres not stated),-0.536
15,C=CCN1C(=O)[C@]2(O[C@H](CCO)[C@@H]([Si](C)(C)c3ccc(OC)cc3)[C@@H]2C)c2cc(N3C(=O)COc4ccccc43)ccc21,0.181
16,CN(C)C(=O)[C@]1(CCS(=O)(=O)c2ccccc2)N=C(c2ccc(OCCCO)cc2)O[C@@H]1c1ccccc1,0.389
17,Cc1ccccc1C(O)C1C=CC2C(=O)NC(=O)C2N1Nc1ccc(Cl)cc1Cl (configuration not stated),-0.345
18,O=C1c2ccccc2[C@](Cc2ccccc2I)(C(=O)NC2CC2)[C@H](c2ccc(CO)cc2)N1Cc1ccccc1C(F)(F)F,-1.16

row,Structure (SMILES),composite z-score
1,Cc1ccc(C(C)CC(O)C2C=CC3C(=O)N(c4ccccc4)C(=O)C3N2Nc2ccc(C#N)cc2)o1 (configuration not stated),0.168
2,COc1ccc([Si](C)(C)[C@H]2[C@H](CCO)O[C@@]3(C(=O)N(Cc4ccccc4)c4ccc(N5C(=O)c6ccccc6Oc6ccccc65)cc43)[C@@H]2C)cc1,-0.358
3,COCCOC(=O)N1C(=O)[C@@]2(c3cc(C#CC4=CCCCC4)ccc31)[C@H](C(=O)N1CCCCCCC1)[C@H]1C(=O)O[C@H](c3ccccc3)[C@H](c3ccccc3)N1[C@@H]2c1ccc(OCCO)cc1,0.654
4,CC(C)[C@H]1NC(=O)[C@@]23C(=O)N[C@@H](Cc4ccccc4)C2[C@H](C)[C@@]2(C)O[C@H]2C3/C=C/C/C=C\CNC(=O)[C@H](Cc2ccccc2)NC1=O (some centres not stated),0.736
5,CC(C)=CCCC(C)=CC(O)C1C=CC2C(=O)N(c3ccccc3)C(=O)C2N1Nc1ccccc1F (configuration not stated),-0.0742
6,CC(C)C[C@@H]1NC(=O)CNC(=O)[C@@]23C(=O)N[C@@H](Cc4ccccc4)C2[C@H](C)[C@@]2(C)O[C@H]2C3/C=C/C/C=C\CNC1=O (some centres not stated),0.6
7,COC(=O)[C@@]1(Cc2ccc(F)cc2)[C@H]2c3cc(C(=O)N(C)C)n(Cc4ccc(O)c(OC)c4)c3C[C@H]2CN1C(=O)c1ccccc1,-0.0182
8,C=C(COC)C(=O)CC[C@@H](OC(=O)c1cccnc1)c1ccccc1OCCO,0.078
9,CN(C)CCCNC(=O)[C@@H]1c2ccccc2C(=O)N(C2CCCCC2)[C@H]1c1ccc(CO)cc1,1.17
10,COc1cc(NN2C(C(O)c3ccc(I)cc3)C=CC3C(=O)N(c4ccccc4)C(=O)C32)cc(OC)c1OC (configuration not stated),0.391
11,Cc1ccc([C@H]2C(C(=O)O)=C[C@@H](C(C)(C)C)N2S(=O)(=O)c2ccc(C)cc2)cc1,0.326
12,CC(C)OC(=O)CC(=O)CC(O)c1ccc([N+](=O)[O-])cc1 (configuration not stated),-0.698
13,NC(=O)N1C(=O)C2C(C1=O)C1C=C(CCCO)C2C(C2CC2)N1Cc1cccc(OC(F)(F)F)c1 (configuration not stated),-0.219
14,CC(CO)N1C(=O)[C@@H]2[C@H]3C(=O)OCC=C[C@H]3OC23C=CCN(c2ccc(Cl)cc2)C(=O)[C@@H]13 (some centres not stated),-2.63
15,NC(=O)[C@@H]1[C@H]2C(=O)O[C@H](c3ccccc3)[C@H](c3ccccc3)N2[C@H](c2ccc(OCCO)cc2)[C@@]12C(=O)Nc1ccc(C#CCCO)cc12,-0.483
16,CCOC(=O)C[C@H]1[C@H](OC(=O)c2ccc(C(=O)c3ccccc3)cc2)[C@@H](NC(=O)CC(C)C)c2cc(OCCCO)ccc2N1C(=O)Cc1ccc(OC)cc1,0.142
17,COCCCNC(=O)[C@@]1(c2ccc([N+](=O)[O-])cc2)CC(=O)N(CC23CC4CC(CC(C4)C2)C3)[C@@H]1c1ccc(CO)cc1I,-0.381
18,C=C(/C(=C/C[C@@H](OC(C)=O)c1ccc(CO)o1)c1cc(C(=O)OC)ccc1OC)C(C)C,0.192
